Our source for the Potency values is PubChem BioAssay (NCATS).

Results filed as inconclusive are left out. Active and inactive are the calls of the source. Calls follow the shape of the dose curve; as a rule, active = well fitted inhibition curve with a large enough effect; inconclusive = small, poorly fitted or top-dose-only effect; inactive = flat fitted curve, though single readings scatter.

Assay in all cases: qHTS profiling for inhibitors of Plasmodium falciparum proliferation (AID 504749); also: nearly all actives have a fitted effect of over 60% in size
Holding throughout (conditions): P. falciparum in erythrocytes, SYBR Green DNA, 72 h; series mostly up to 28.7 µM
On the technique in general: Quantitative high-throughput screening tests each substance at several concentrations.

One test deals with CP266. The gist of the method:
(§1)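 P. falciparum-infected erythrocytes (0.3% parasitemia, 2.5% hematocrit final) were exposed to compounds for 72 h at 37 C in 5% CO2, then lysed with SYBR Green buffer overnight at room temperature; parasite DNA fluorescence was normalized to artemisinin and DMSO controls.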

Another test relates to CP268. In short, it runs like this:
as §1

The subject of a further test is CP269. In short, it runs like this:
as §1

A further test concerns CP286. In short, it runs like this:
as §1

The test system of a further test is CP291. In short, it runs like this: as §1
For the next test, the system named is CP297. In short, it runs like this: as §1
The subject of the next test is CP305. In short, it runs like this: as §1
For another test, the system named is CP315. The gist of the method:
as §1

The next test concerns CP325. The gist of the method: as §1
For the next test, the system named is CP329. In short, it runs like this:
as §1
Potency is read from the fitted curve at half-maximal effect.

On to `COc1ccc(/C=N/NC(=O)c2ccncc2)cc1OC`, for which the Potency entry with CP266, in the test on CP268, in the test on CP269, in the test with CP286, with CP291 and in the test with CP297 was “inactive” throughout. Besides, the Potency entry with CP305, in the test with CP315, in the test on CP325 and in the test with CP329 was “inactive” in each case.
Take `CCCCNc1ccc(C(=O)OCCOCCOCCOCCOCCOCCOCCOCCOCCOC)cc1`: the Potency result in the test on CP266, with CP268, with CP269, in the test on CP286, with CP291 and in the test on CP297 was “inactive” in each case. In addition, the Potency result with CP305, in the test with CP325 and with CP329 was “inactive” each time.
`Cl/C(=C\n1cncn1)c1ccc(Cl)cc1Cl`: the Potency entry in the test with CP266, with CP268, with CP269, with CP286, with CP291 and in the test on CP297 was “inactive” each time. The Potency entry in the test on CP305, in the test on CP315, in the test with CP325 and in the test with CP329 was “inactive” in each case.
As to `CCOc1ccccc1OCCN[C@H](C)Cc1ccc(OC)c(S(N)(=O)=O)c1`, the Potency result in the test on CP266, with CP268, in the test on CP269, in the test with CP286, in the test with CP291 and with CP297 was “inactive” in each case. The Potency result in the test with CP305, with CP315, in the test on CP325 and in the test with CP329 was “inactive” in each case.
With `Nc1nc(-c2ccccc2)c(Br)c(=O)[nH]1`, the Potency entry in the test on CP266, in the test on CP268, in the test on CP269, with CP286, in the test with CP291 and in the test on CP297 was “inactive” each time. The Potency result with CP305, in the test with CP315, with CP325 and with CP329 was “inactive” each time.
On to `CCCCCCCCCCCCOCCOCCOCCOCCOCCOCCOCCOCCOCCO`, for which the Potency entry in the test on CP266, in the test on CP268, with CP269, with CP286, with CP291 and in the test on CP297 was “inactive” each time. The Potency entry in the test on CP305, in the test on CP315, in the test with CP325 and in the test on CP329 was “inactive” throughout.
With `O=C(NCCc1c[nH]c2ccccc12)c1cccnc1`, the Potency result with CP266, in the test with CP268, with CP269, in the test with CP286, in the test on CP291 and with CP297 was “inactive” throughout. Moreover, the Potency entry with CP305, in the test with CP315, with CP325 and in the test on CP329 was “inactive” throughout.
For `FC1(F)C(F)(F)C(F)(F)C2(F)C(F)(F)C(F)(F)C(F)(F)C(F)(F)C2(F)C1(F)F` (stereo not given), the Potency entry in the test on CP266, in the test with CP268, with CP269, in the test with CP286, in the test on CP291 and in the test with CP297 was “inactive” in each case. For the same compound, the Potency entry in the test with CP305, with CP315, in the test with CP325 and in the test on CP329 was “inactive” in each case.
Turning to `Cc1cccc(C)c1NC(=O)CN1CCCCCC1`, the Potency result in the test with CP266, with CP268, with CP269, in the test with CP286, in the test with CP291 and with CP297 was “inactive” in each case. Also, the Potency entry in the test with CP305, in the test with CP315, in the test on CP325 and with CP329 was “inactive” in each case.
For `CCC(C(=O)OCCOCCN(CC)CC)c1ccccc1` (stereo not given), the Potency result with CP266, in the test on CP268, with CP269, in the test with CP286, in the test on CP291 and in the test on CP305 was “inactive” in each case. Also, the Potency entry in the test with CP315, in the test on CP325 and in the test on CP329 was “inactive” in each case. For the same compound, the Potency in the test on CP297 was 15.1 µM (active).
Consider `N#CCC(=O)NN`, for which the Potency result in the test with CP266, in the test on CP268, in the test with CP269, in the test on CP286, in the test on CP291 and in the test on CP297 was “inactive” in each case. In addition, the Potency result in the test with CP305, in the test with CP315, with CP325 and in the test with CP329 was “inactive” in each case.
Consider `O=C1C(CCS(=O)c2ccccc2)C(=O)N(c2ccccc2)N1c1ccccc1` (stereo not given), for which the Potency entry with CP266, with CP268, in the test with CP269, with CP286, in the test on CP291 and in the test with CP297 was “inactive” in each case. For the same compound, the Potency result in the test with CP305, in the test with CP325 and in the test with CP329 was “inactive” each time.
In the case of `COc1cc(C)nc(-n2nc(C)cc2OC)n1`, the Potency entry in the test on CP266, with CP268, in the test on CP269, in the test on CP286, in the test on CP291 and in the test with CP297 was “inactive” throughout. The Potency entry in the test with CP305, with CP315, in the test on CP325 and with CP329 was “inactive” each time.
Take `CC(=O)Nc1ccc(S(=O)(=O)Nc2ccc([N+](=O)[O-])cc2)cc1`: the Potency entry in the test on CP266, in the test on CP268, in the test on CP269, in the test with CP286, in the test with CP291 and in the test with CP297 was “inactive” throughout. Besides, the Potency entry in the test on CP305, with CP315, in the test with CP325 and with CP329 was “inactive” throughout.
With `CCOC(=O)C(C#N)=C(c1ccccc1)c1ccccc1`, the Potency result in the test on CP266, in the test with CP268, in the test on CP269, in the test with CP286, in the test on CP291 and with CP297 was “inactive” throughout. Moreover, the Potency entry with CP305, in the test with CP315, with CP325 and with CP329 was “inactive” throughout.
With `O=C(Oc1cccc2cccnc12)c1ccccc1`, the Potency entry in the test on CP266, with CP268, in the test on CP269, with CP286, in the test on CP291 and in the test with CP297 was “inactive” throughout. Further, the Potency result with CP305 and in the test on CP329 was “inactive” each time.
Regarding `COc1ccc(C(=O)c2ccccc2)c(O)c1`, the Potency entry in the test on CP266, in the test with CP268, in the test on CP269, with CP286, in the test with CP291 and in the test with CP297 was “inactive” throughout. The Potency result in the test on CP315, in the test on CP325 and in the test with CP329 was “inactive” throughout.
With `COc1ccccc1N1CCN(CCCCNC(=O)c2ccc(-c3ccc(C(C)=O)cc3)cc2)CC1`, the Potency entry in the test with CP266, in the test with CP268, in the test on CP269, with CP291, in the test with CP297 and in the test on CP305 was “inactive” in each case. Further, the Potency entry in the test on CP315, in the test with CP325 and in the test with CP329 was “inactive” in each case.
For `CO[C@]12C[C@@H](COC(=O)c3cncc(Br)c3)CN(C)[C@@H]1Cc1cn(C)c3cccc2c13`, the Potency result with CP266, in the test with CP269, in the test on CP315, in the test on CP325 and with CP329 was “inactive” each time.
For the compound `NC(N)=NCc1cccc(I)c1`, the Potency result in the test on CP266, in the test with CP268, in the test on CP269, in the test on CP286, with CP291 and in the test on CP305 was “inactive” in each case. For the same compound, the Potency result in the test on CP315, in the test on CP325 and with CP329 was “inactive” each time.
Regarding `CC(=O)O[C@]1(C(C)=O)CC[C@H]2[C@@H]3C=C(Cl)C4=CC(=O)CC[C@]4(C)[C@H]3CC[C@@]21C`, the Potency in the test with CP266 was 10.7 µM (active); in the test on CP268, 16.9 µM (active); with CP286 it was 10 µM (active); in the test on CP291, 15.1 µM (active); in the test on CP297, 9.53 µM (active); in the test on CP305, 13.5 µM (active). Moreover, the Potency in the test with CP325 was 15.1 µM (active).
